Screening results from PubChem.
CHT inh – human CHT choline transport inhibition; Q9GZV3; AID 488975; CHT-expressing cells, membrane potential dye, choline response; hits give low values; 310,000 tested, 0.86% active; B-score at 10 µM;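 active = B-score over 3 SD under the library average, and starting fluorescence ratio not unusually high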;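 also: choline stimulus applied at its EC90 after an EC20 pre-addition; B-score computed on integrated fluorescence ratio after choline addition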
Target sequence (Q9GZV3 whole entry, looked up): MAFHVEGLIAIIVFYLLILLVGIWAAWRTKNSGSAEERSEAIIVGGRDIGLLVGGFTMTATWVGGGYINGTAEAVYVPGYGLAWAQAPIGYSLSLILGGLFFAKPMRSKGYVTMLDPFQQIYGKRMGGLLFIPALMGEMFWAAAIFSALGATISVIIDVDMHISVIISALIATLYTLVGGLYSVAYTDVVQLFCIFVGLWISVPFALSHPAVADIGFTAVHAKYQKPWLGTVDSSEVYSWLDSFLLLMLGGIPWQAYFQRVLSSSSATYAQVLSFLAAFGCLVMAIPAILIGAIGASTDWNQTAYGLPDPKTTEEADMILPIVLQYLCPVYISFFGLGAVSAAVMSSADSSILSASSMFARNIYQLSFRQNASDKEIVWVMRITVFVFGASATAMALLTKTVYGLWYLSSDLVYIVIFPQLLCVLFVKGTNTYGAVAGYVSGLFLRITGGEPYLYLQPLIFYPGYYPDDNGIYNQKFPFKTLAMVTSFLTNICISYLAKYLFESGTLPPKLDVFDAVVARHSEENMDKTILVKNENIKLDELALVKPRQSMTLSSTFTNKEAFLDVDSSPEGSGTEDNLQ
Mot1-301 SUMO – inhibitors of SUMOylation pathway: yeast Mot1-301 growth rescue; S. cerevisiae Mot1-301 growth rescue, ATP luminescence, 38.5C; percent above DMSO median, 100 means doubled; growth rescue, % at 18.8 µM; 320,000 tested, 1% active; AID 2716;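 active = every valid replicate shows activation above 250% relative to neutral control wells; inactive = the rest, any valid replicate at or below 250%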
CHT allo act – human CHT allosteric activation; Q9GZV3; CHT-expressing cells, membrane potential dye, choline EC20; hits give high values; LV-AA mutant CHT in HEK293 cells; B-score at 10 µM; 310,000 tested, 0.49% active; AID 488977;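 active = initial fluorescence not abnormally high and integrated response B-score, plate-corrected, over 3 SD above library mean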
Bfl-1 A1 inh – inhibitors of the anti-apoptotic protein A1, read as caspase activation | caspase activation, % (no concentration beside the values) | 330,000 tested, 0.066% active | MEF A1-2A-BIM cells, Caspase-Glo 3/7 luminescence, 3 h; percent of clofoctol response, vehicle zero;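 active = over half of replicate activation scores above 10%, or exactly half above 10 with the replicate mean above 10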
NALP1 yeast inh – NALP1 inhibition; S. cerevisiae NALP1/ASC/caspase-1 growth, X-gal OD620, 72 h; inhibition, % at 10 µM; 280,000 tested, 0.61% active; AID 2071; in the data active = inhibition mostly above about 24%, no sharp cut-off; inactive = mostly below about 32%
NALP3 yeast inh – blocks the NALP3 inflammasome reconstituted in yeast. Yeast reconstituted NLRP3/ASC/caspase-1, beta-gal luminescence, 24 h. inhibition, % at 10 µM. 330,000 tested, 0.39% active;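 active = inhibition of 50% or more; inactive = inhibition below 50%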
Numbers stand for hits; - = inactive; . = no result shown; + = active, no number; ! = a repeat was not active. The list is not random: actives were taken first. Their share in the collection is about 3%.

SMILES	CHT inh	Mot1-301 SUMO	CHT allo act	Bfl-1 A1 inh	NALP1 yeast inh	NALP3 yeast inh
COc1cc(/C=C2/C(=N)N3C(=NC2=O)SN=C3S(C)(=O)=O)ccc1OS(=O)(=O)c1ccccc1	-6.2	-	-	-	-	-
CCC(=O)N1CCc2cc(S(=O)(=O)CCC(=O)NCc3cccs3)ccc21	-	-	-	-	-	-
COc1ccccc1OCC(=O)NCCSCc1ccccc1Cl	-	-	-	-	51	-
Cc1nonc1NC(=O)CSc1nnc(-c2ccoc2C)n1-c1cccc(Cl)c1	-	-	-	-	44	-
O=C(Nc1ccc2c(c1)OCCO2)C(=O)NC1CC1	-	-	-	-	-	-
CCOc1ncccc1C(=O)OCC(=O)c1ccc(F)cc1	-	-	-	-	-	-
NC(=O)CN1CCOCCOCCN(CC(N)=O)CCOCC1	-	-	-	-	39	-
COc1ccc2c(c1)cc(C(=O)N[C@H](C(=O)N1CCC[C@H]1C(=O)O)C(C)C)n2C	-	419	-	-	-	-
COc1ccc(OCC(=O)OCC(=O)NC2CCCCC2C)cc1 (centres undefined)	.	-	.	-	.	-
Cc1ccc(OC(=O)c2ccc3c(=O)n4c(nc3c2)CCC4)cc1	.	.	.	.	.	-
CC(C)c1nc(SCC(=O)Nc2nccs2)c2ccccc2n1	-	-	-	-	-	-
Cc1ccccc1NC(=O)c1ccccc1NC(=O)c1ccccc1F	-	-	-	-	-	.
CN(C)c1ccc(N=Nc2ccc(S(N)(=O)=O)cc2)cc1	-	-	-	-	-	-
Cc1cccc(N2C(=O)CSC23CCCCC3)c1	-	-	-	-	35	-
CCCCCCOc1ccc(/C(C)=N/NC2=NCCN2)cc1	-	-	-	-	87.6	-
CCOC(=O)C1CCN(c2nc(-c3ccccc3)nc3c2oc2ccccc23)CC1	-	-	-	-	-	-
Cc1ccsc1C(=O)Nc1ccc(O)c(-c2nc3ccccc3s2)c1	-	-	-	-	-	-
O=C(c1ccc(N2CCOCC2)cc1[N+](=O)[O-])N1CCOCC1	-	-	-	-	34	-
Cc1ccc(CNC(=O)CNC(=O)c2ccc(Br)o2)cc1	-	-	-	-	-	-
CCc1ccccc1NC(=O)NCc1ccc2c(c1)OCO2	-	-	-	-	-	-
Nc1c2c(nc3ccccc13)CCCC2	-	-	7.6!	-	-	-
CCOc1ccc(N2C(=O)CC(Sc3n[nH]c(-c4ccccc4)n3)C2=O)cc1 (centres undefined)	-	-	-	-	37	-
COC(=O)c1ccc(CNS(=O)(=O)c2ccc3ccccc3c2)cc1	-	330	-	-	-	-
COc1cc(NC(=O)COC(=O)CC(NC(C)=O)c2ccccc2)cc(OC)c1 (centres undefined)	-	351.7	-	-	-	-
COc1ccc(Cl)cc1NC(=O)CN(C)CC(=O)NCc1ccc(F)cc1	.	-	.	-	.	-
SMILES	CHT inh	Mot1-301 SUMO	CHT allo act	Bfl-1 A1 inh	NALP1 yeast inh	NALP3 yeast inh
CCOc1ccc(N(CC(=O)NCC2CCCO2)S(=O)(=O)c2ccc(SC)cc2)cc1 (centres undefined)	-	-	-	-	34	-
O=C(NCC1CCCO1)c1cccc(S(=O)(=O)N(Cc2ccccc2)c2ccccc2)c1 (centres undefined)	-	-	-	-	.	-
COc1ccc(CCNC(=O)CSCc2ccc(Cl)cc2)cc1OC	-	-	-	-	-	-
COc1cc(/C=C(/C#N)c2nc3ccccc3[nH]2)ccc1OCC(=O)Nc1ccccc1C	-	-	-	7.2	-	-
C=CCn1c(NC(C)c2cc(Cl)ccc2O)nc2ccccc21 (centres undefined)	-	-	-	-	47	-
COc1cc(/C=C2/SC(=Nc3ccc(O)cc3)NC2=O)ccc1O	-	-	-	-	-	-
Cc1cc(=O)oc2cc(OCC(=O)NCCc3nc4ccccc4[nH]3)ccc12	-	-	-	-	38	-
O=C(CN1C(=O)NC2NC(=O)NC21)N/N=C/c1ccccc1O (centres undefined)	-	-	-	-	-	-
CCCCCOc1ccc(C(=O)OCC(=O)Nc2cc(C)on2)cc1	.	.	.	.	.	-
CC(C(=O)N(C)Cc1ccccc1)N1CCN(C/C=C/c2ccccc2)CC1 (centres undefined)	-	282	-	-	-	-
CC1(C)N=C(C(=O)c2ccccc2)N(O)C1(C)O (centres undefined)	-	-	-	-	33	-
CC1CC(C)CN(S(=O)(=O)c2ccc3c(c2)oc(=O)n3CC(=O)N(C)Cc2ccccc2)C1 (centres undefined)	-	333	-	-	-	-
Oc1ccc(CN2CCC(Cc3ccccc3)CC2)c2cccnc12	.	.	.	.	31	-
CSc1nc(Cl)c(Cc2ccc(OC(C)C)cc2)c(N(C)C)n1	-	-	-	-	-	-
CCOc1ccc2ccccc2c1/C=N/NC(=O)c1ccncc1	-	-	-	-	-	-
O=C(CCS(=O)(=O)c1ccccc1)Nc1ccc(Cl)cn1	-	-	-	-	-	-
Cc1ccc2nc(/N=C(\N)NC(=O)NC3CCCCC3)nc(C)c2c1	-	-	-	-	-	-
Cc1ccc(NS(=O)(=O)c2cc(N)ccc2Cl)c(C)c1	-	-	-	-	-	-
COc1cc(/C=N/Nc2ccc(C(F)(F)F)cn2)ccc1O	-	+	-	-	-	-
Cc1cc(NC(=O)c2ccco2)c(=O)n(Cc2cccc(C(F)(F)F)c2)c1	-	-	-	-	-	-
OC(CNc1nc(-c2cccnc2)nc2ccccc12)c1ccccc1 (centres undefined)	-	-	-	-	-	-
CCSc1nnc(NC(=O)C(CC)(C(F)(F)F)C(F)(F)F)s1	-5.2	-	-	-	-	-
CCNc1nc(Oc2ccc(C#N)cc2)cc(C(F)(F)F)n1	-	-	-	-	-	-
CCCCNC(=O)Nc1ncn[nH]1	-	-	-	-	40	-
COc1cccc(C(=O)OCC(=O)NC(C)CCc2ccccc2)c1O (centres undefined)	-	-	-	-	-	-
SMILES	CHT inh	Mot1-301 SUMO	CHT allo act	Bfl-1 A1 inh	NALP1 yeast inh	NALP3 yeast inh
CCCCN(CCCC)CCNC(=O)c1ccc2nc(-c3ccccc3NC(C)=O)c(=O)[nH]c2c1	-	561	-	-	-	-
O=C1CCC([N+](=O)[O-])C(c2ccc(C(F)(F)F)cc2)N1 (centres undefined)	-	-	-	-	.	-
CCCOc1ccc(/C=N/Nc2ccccc2[N+](=O)[O-])c(O)c1	-	-	-	-	-	-
Cc1cc(OCC(=O)OCC(=O)NCc2ccco2)ccc1Cl	-	-	-	-	.	-
CN(CC(=O)NCCCn1ccnc1)S(=O)(=O)c1ccc(Cl)cc1	.	-	.	-	.	-
Clc1ccccc1CO/N=C1\CCCc2nonc21	-	-	-	-	43	-
O=C(CCC(=O)c1ccc[nH]1)c1ccc(Cl)cc1	-	-	-	-	27	-
CCOC(=O)C[C@H]1c2ccc(C(F)(F)F)cc2S(=O)(=O)N1C(C)(C)C	-	-	-	-	.	-
